Assay results from PubChem BioAssay.
Active and inactive are the calls of the source.

Tests used:
Albumin (Bos taurus) = Albumin (Bos taurus) (UniProt P02769); experiment: compounds binding labelled BSA control protein – biochemical, small-molecule microarray, Alexa647 label, 635/667 nm fluorescence, artefact control for SMM control protein annotation, profiling panel (AID 1118); settings: BSA-A647 binding, fluorescence 635 nm, higher = more signal;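 note: score merges 667 nm emission intensity and signal-to-noise per printed compound spot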
[1] = probe aXIP binding to arrayed compounds – biochemical, NeuroSMM set, 635/667 nm fluorescence, primary screen (AID 1119); settings: small-molecule microarray, higher = more signal, called active from +8 up or from −8 down;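 note: probe is the protein aXip251-270 applied at 1 µg/mL to compound-printed slides; binding of probe to printed compounds measured as 667 nm fluorescence plus signal to noise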
[2] = probe aNOTCH3 binding on compound microarray – biochemical, small-molecule microarray, 635/667 nm fluorescence, primary screen (AID 1120); settings: higher = more signal;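 note: probe is a biotin-tagged antibody raised against NOTCH3 rather than NOTCH3 protein; score merges spot fluorescence near 667 nm with spot signal to noise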
[3] = probe aNOTCH2 binding on compound microarray – biochemical, small-molecule microarray, 635/667 nm fluorescence, primary screen (AID 1121); settings: higher = more signal;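 note: score merges feature fluorescence read at 667 nm with its signal to noise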
[4] = target: Carbonic anhydrase 2 (Homo sapiens) (UniProt P00918); experiment: compounds binding carbonic anhydrase 2 – biochemical, small-molecule microarray, Alexa647-labelled CAII, profiling panel (AID 1122); settings: CAII-A647 binding fluorescence, higher = more signal
[5] = COS7 lysate on small-molecule microarray, probe aHis, 635 nm (AID 1123); settings: COS7 cell lysate, fluorescence, higher = more signal;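 note: z-score combines 667nm fluorescence intensity with signal-to-noise per printed compound spot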
[6] = probe aLAP1 signal on lysate-treated microarray – cell lysate, small-molecule microarray, COS7 lysate, primary screen (AID 1124); settings: probe aLAP1, fluorescence, higher = more signal;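 note: lysate comes from COS7 cells expressing LAP1 and is applied at 0.3 µg/mL; score merges spot fluorescence near 667 nm with signal-to-noise over triplicate slides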
Sam68 (KHDRBS1) = experiment: compounds binding KHDRBS1 protein – biochemical, small-molecule microarray, 635 nm fluorescence, primary screen (AID 1125); settings: higher = more signal;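 note: score merges 667 nm channel intensity with signal to noise over triplicate slides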
[7] = system: Chordin-like protein 2 (CHRDL2); experiment: compounds binding chordin-like 2 – biochemical, small-molecule microarray, 635 nm fluorescence, primary screen (AID 1126); settings: fluorescence 635 nm, higher = more signal;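 note: printed compound slides probed with Chrdl2 protein at 4 µg/mL for 1 h at 4 C; score merges 667 nm emission intensity with signal to noise over three replicate slides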
[8] = target: Concanavalin-A (Canavalia ensiformis) (UniProt P02866); experiment: compounds binding concanavalin A lectin – biochemical, small-molecule microarray, Alexa647 label, 635 nm, artefact control for SMM control protein annotation, primary screen (AID 1127); settings: ConA-A647 binding fluorescence, higher = more signal;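 note: z combines 667 nm emission intensity with signal-to-noise across three replicate slides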
Chain of Concanavalin-A (Canavalia ensiformis) (P02866 whole entry, looked up): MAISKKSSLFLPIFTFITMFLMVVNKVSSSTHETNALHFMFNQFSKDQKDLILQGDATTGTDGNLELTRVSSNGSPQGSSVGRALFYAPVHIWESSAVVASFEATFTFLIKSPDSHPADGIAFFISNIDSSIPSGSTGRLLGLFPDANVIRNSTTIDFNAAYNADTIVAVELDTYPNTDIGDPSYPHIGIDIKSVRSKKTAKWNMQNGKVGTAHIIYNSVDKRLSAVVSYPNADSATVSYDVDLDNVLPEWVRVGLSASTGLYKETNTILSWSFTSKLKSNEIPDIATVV

Chain of Albumin (Bos taurus) (P02769 whole entry, looked up): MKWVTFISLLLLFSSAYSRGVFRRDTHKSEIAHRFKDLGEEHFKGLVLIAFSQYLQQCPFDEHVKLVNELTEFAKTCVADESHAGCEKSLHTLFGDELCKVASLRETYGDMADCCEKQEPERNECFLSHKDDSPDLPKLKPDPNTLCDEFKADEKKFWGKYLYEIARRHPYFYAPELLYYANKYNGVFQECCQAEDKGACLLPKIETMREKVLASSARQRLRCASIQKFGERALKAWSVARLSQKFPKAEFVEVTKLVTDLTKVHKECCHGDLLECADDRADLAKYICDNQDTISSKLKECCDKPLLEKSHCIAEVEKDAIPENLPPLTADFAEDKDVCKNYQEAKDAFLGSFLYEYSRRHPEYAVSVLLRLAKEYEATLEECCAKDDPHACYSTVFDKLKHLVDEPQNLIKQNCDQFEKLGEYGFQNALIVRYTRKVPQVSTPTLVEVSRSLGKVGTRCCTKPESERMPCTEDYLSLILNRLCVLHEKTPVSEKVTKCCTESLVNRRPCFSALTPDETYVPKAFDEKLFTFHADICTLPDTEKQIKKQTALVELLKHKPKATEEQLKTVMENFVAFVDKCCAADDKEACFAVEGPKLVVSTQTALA

SMILES	composite z-score (Albumin (Bos taurus))	composite Z-score [1]	composite z-score [2]	composite z-score [3]	composite z-score [4]	composite z-score [5]	composite z-score [6]	composite z-score (Sam68 (KHDRBS1))	composite z-score [7]	composite z-score [8]
Cc1ccc(S[C@]2(C(=O)NCc3ccccc3)CC(=O)N(Cc3ccccc3Cl)[C@@H]2c2ccc(CO)cc2I)cc1	0.451	-0.422 (inactive)	-0.275	-0.198	0.721	0.616	0.198	-0.414	-1.03	-0.139
Cc1ccc(S[C@]2(C(=O)NCC(C)C)CC(=O)N(Cc3ccccc3)[C@@H]2c2ccc(CO)cc2I)cc1	0.256	0.552 (inactive)	0.0301	-0.125	0.633	1.21	0.888	1.18	0.718	0.939
Cc1ccccc1C(O)C1C=CC2C(=O)N(C)C(=O)C2N1Nc1ccccc1 (stereo not given)	1	0.0032 (inactive)	0.0674	-0.0168	0.821	2.05	0.415	1.23	-0.345	1.15
CCN(CC)c1ccc(N2CC=CC34O[C@@H]5C=CCCOC(=O)C5[C@H]3C(=O)N(CCCCCO)[C@@H]4C2=O)cc1 (stereo not given in full)	-0.515	1.07 (inactive)	0.0522	0.396	0.285	0.395	0.483	0.13	-0.218	-0.459
CCC(CC)C(O)C1C=CC2C(=O)N(c3ccccc3)C(=O)C2N1Nc1ccc(C#N)cc1 (stereo not given)	1.09	0.35 (inactive)	0.628	0.241	0.729	2.61	-0.266	1.3	0.158	1.23
COCCOC(=O)N1C(=O)[C@@]2(c3ccccc31)[C@H](C(=O)NC[C@H](O)c1ccccc1)[C@H]1C(=O)O[C@H](c3ccccc3)[C@H](c3ccccc3)N1[C@@H]2c1ccc(OCCO)cc1	0.605	-0.404 (inactive)	0.267	-0.0959	0.492	1.53	-0.0994	1.3	1.22	1.12
CC(C)C(O)C1C=CC2C(=O)N(c3ccccc3)C(=O)C2N1Nc1ccc(C#N)cc1 (stereo not given)	1.03	2.09 (inactive)	0.276	0.0883	0.842	2.73	0.997	1.26	-0.387	1.19
CCOC(=O)C[C@H]1[C@H](OC(=O)Cc2ccc3c(c2)OCO3)[C@@H](NC(=O)c2ccc(-c3ccccc3)cc2)c2cc(OCCCO)ccc2N1C(=O)c1ccccc1	0.731	0.133 (inactive)	0.0316	-0.0649	0.364	0.341	-0.202	0.792	0.379	0.645
CC(C)(C)OC(=O)CC[C@]1(C(=O)N2CCCCC2)N=C(c2ccc(OCCCO)cc2)O[C@H]1c1ccccc1N=[N+]=[N-]	0.657	2.33 (inactive)	0.128	-0.0391	0.528	2.05	-0.0995	1.25	-0.292	1.19
C[C@]1(C(=O)NCc2ccccc2)c2ccccc2C(=O)N(Cc2cc(F)cc(C(F)(F)F)c2)[C@H]1c1ccc(CO)cc1	-0.35	-0.146 (inactive)	-0.177	-0.0971	0.699	0.157	0.325	-0.763	-0.786	-0.871
C=C(CCCC)/C(=C/C[C@H](OC(C)=O)c1ccc(CO)o1)c1cnc2ccccc2c1	0.475	-1.16 (inactive)	0.0282	-0.14	0.73	0.612	-0.193	1.05	0.968	0.931
CCOC(=O)C1=C[C@@H](C(C)C)N(S(=O)(=O)c2ccc(C)cc2)[C@H]1c1ccc(C(C)C)cc1	0.822	0.376 (inactive)	0.0538	-0.0148	0.39	1.81	0.586	1.31	0.241	1.07
COC(=O)c1ccc(C(O)C2C=CC3C(=O)N(C)C(=O)C3N2NC(=O)OC(C)(C)C)o1 (stereo not given)	0.538	1.02 (inactive)	0.178	0.135	0.436	0.489	0.734	0.94	-0.0987	0.494
O=C(O)[C@H]1C[C@H]2C(=O)NCC(=O)N2[C@H]1c1ccc(O)cc1	0.346	0.289 (inactive)	0.791	-0.0761	0.688	0.921	0.0741	0.0505	1.26	0.482
N#Cc1ccc(NN2C(C(O)c3cccs3)C=CC3C(=O)N(c4ccccc4)C(=O)C32)cc1 (stereo not given)	0.536	0.388 (inactive)	0.144	-0.0136	0.817	2.28	0.672	1.01	-0.0869	1.02
CN1C(=O)C2C(C1=O)C1C=C(CCCO)C2C(c2cccs2)N1C (stereo not given)	0.565	0.654 (inactive)	-0.154	-0.231	0.779	0.138	1.62	-0.27	-0.0999	-0.774
O=C1OCCC=C[C@H]2OC34C=CCN(Cc5ccccc5)C(=O)[C@H]3N(CCCCCCO)C(=O)[C@@H]4C12 (stereo not given in full)	-0.0045	0.0421 (inactive)	-0.241	-0.171	0.898	1.2	0.0054	0.409	-1.02	-0.745
C=C[C@H](C)[C@@H](O)c1ccc(O)c2ccccc12	0.841	0.681 (inactive)	-0.191	0.291	0.493	0.165	0.361	-0.49	0.866	-1.04
COc1ccc([Si](C)(C)[C@H]2[C@H](CCn3cc([C@H](O)c4ccccc4)nn3)O[C@@]3(C(=O)N(Cc4cccc(N5CCC5=O)c4)c4ccccc43)[C@@H]2C)cc1	0.31	-0.0916 (inactive)	-0.219	-0.245	0.115	1.12	-0.166	0.316	0.317	0.47
CC(C)C[C@@H]1NC(=O)[C@H]2C[C@@H](C(=O)NCCCCCCNC(=O)CS)[C@@H](c3cccc(OCCO)c3)N2C1=O	-0.641	0.156 (inactive)	0.0493	-0.132	0.338	1.68	0.995	1.22	1.41	1.17
C=CCC(OC(C)=O)[C@@H]1[C@@H](N(Cc2cccc3ccccc23)C(=O)c2cccc3ccccc23)c2cc(OCCCO)ccc2N1C(=O)c1ccc2ccccc2n1 (stereo not given in full)	-0.0648	0.639 (inactive)	0.0556	-0.0323	-0.12	0.656	-0.342	-0.0153	0.366	-0.0505
